In the library only some 3.8% were active in any assay of this set; here they are far more common.
A1 inh = caspase 3/7 activation in MEF A1-2A-BIM cells, primary screen, A1 inhibitor project, cell-based, luminescence, HTS; Caspase-Glo 3/7 luminescence, 3 h; percent of clofoctol response, vehicle zero; caspase activation, % (no concentration beside the values); 330,000 tested, 0.066% active; AID 2462, 2010;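 active = over half of replicate activation scores above 10%, or exactly half above 10 with the replicate mean above 10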
NTR1 agonist = agonists of human NTR1, primary screen, imaging, U2OS cells, beta-arrestin-GFP, high content. Neurotensin receptor type 1 (Homo sapiens), P30989. NTR1-U2OS beta-arrestin-GFP spot imaging, agonist mode. activation, % at 20 µM. 330,000 tested, 0.17% active;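 active = activation at or above 40% of the spot to cytoplasm intensity ratio, with at least 20 cells analyzed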;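 also: 0% = DMSO without peptide and 100% = 100 nM NTR1 peptide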
697 NFkB inh = inhibitors of PMA/ionomycin-induced NF-kB reporter, 697 cells, primary screen, B-cell NF-kB inhibitor project, cell-based, luminescence, uHTS | 697 B-cell NF-kB luciferase reporter, 16 h | inhibition, % at 4 µM | 330,000 tested, 0.33% active | AID 435022, 2010; in the data active = inhibition above about 35%
Beta apoptosis = inhibitors of cytokine-induced beta cell apoptosis, primary screen, luminescence. INS-1E cytokine-induced death, ATP luminescence, 48 h; percent of positive-control rescue, neutral wells zero. protection from apoptosis, % (concentration not given with the values). 300,000 tested, 0.8% active. AID 435005, 2010;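 active = Every replicate reaches about 75%, or at least half do and their mean reaches it too, limit read from the data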;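 also: 0% = cytokine-treated negative control wells and 100% = positive control rescue; higher means more ATP so stronger rescue from cytokine killing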
Mdm2 MdmX PPI = inhibitors of human Mdm2-MdmX association, primary screen, cell-based, luminescence, split luciferase, SaOS-2, uHTS | Protein Mdm4 (Homo sapiens) + E3 ubiquitin-protein ligase Mdm2 (Homo sapiens), … | SaOS-2 split-luciferase Mdm2/MdmX complementation | inhibition, % at 8 µM | 330,000 tested, 3% active | AID 485346, 2010;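 active = inhibition of at least 50% at 8 µM in the primary screen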
Target sequence (O15151 whole entry, looked up): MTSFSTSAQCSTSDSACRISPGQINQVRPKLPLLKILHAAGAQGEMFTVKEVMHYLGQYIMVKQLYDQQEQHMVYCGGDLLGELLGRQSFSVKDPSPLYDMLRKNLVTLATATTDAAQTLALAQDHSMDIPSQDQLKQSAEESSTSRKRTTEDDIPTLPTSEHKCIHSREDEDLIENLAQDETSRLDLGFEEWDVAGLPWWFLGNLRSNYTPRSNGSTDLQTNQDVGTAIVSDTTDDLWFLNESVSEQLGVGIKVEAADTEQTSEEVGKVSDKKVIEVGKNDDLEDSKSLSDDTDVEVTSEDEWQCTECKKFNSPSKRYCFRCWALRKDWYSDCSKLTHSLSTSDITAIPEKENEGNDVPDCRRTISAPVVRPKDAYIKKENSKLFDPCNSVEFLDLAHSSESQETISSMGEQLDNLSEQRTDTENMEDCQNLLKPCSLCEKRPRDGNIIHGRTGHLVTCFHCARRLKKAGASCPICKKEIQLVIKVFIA
Target sequence (Q00987 whole entry, looked up): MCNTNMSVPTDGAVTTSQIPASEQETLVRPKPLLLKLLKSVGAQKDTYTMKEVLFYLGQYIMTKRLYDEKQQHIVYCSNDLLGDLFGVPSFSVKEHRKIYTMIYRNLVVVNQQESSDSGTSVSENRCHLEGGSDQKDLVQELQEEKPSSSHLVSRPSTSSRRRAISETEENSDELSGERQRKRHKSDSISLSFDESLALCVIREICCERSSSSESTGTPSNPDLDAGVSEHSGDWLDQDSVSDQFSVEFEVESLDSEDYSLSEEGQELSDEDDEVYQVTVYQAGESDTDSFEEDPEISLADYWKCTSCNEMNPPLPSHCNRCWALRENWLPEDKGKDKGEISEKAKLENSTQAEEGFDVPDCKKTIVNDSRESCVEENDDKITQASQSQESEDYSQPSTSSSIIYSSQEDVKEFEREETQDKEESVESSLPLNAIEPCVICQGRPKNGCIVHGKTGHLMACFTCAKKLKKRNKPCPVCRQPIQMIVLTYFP
Jurkat NFkB inh = inhibitors of induced NF-kB luciferase reporter, primary screen, TCR NF-kB activation inhibitor project, cell-based, luminescence, uHTS; inhibition, % at 4 µM; Jurkat, PMA/ionomycin-induced NF-kB luciferase reporter; AID 435003, 2010; 330,000 tested, 0.53% active; in the data active = inhibition above about 50%
Jurkat NFkB conf = PMA/ionomycin-induced NF-kB reporter inhibitors, Jurkat retest, confirmation, T-cell NF-kB inhibitor project, cell-based, luminescence, single concentration | 2,700 tested, 27% active | Jurkat NF-kB luciferase, 16 h | shares compounds with Jurkat NFkB inh | inhibition, % at 4 µM;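 active = inhibition reaching about 45% at 4 µM in either replicate, limit read from the data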;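 also: plate controls were PMA/ionomycin stimulated DMSO wells for no effect and unstimulated DMSO wells for full effect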
697 NFkB conf = PMA/ionomycin-induced NF-kB reporter inhibitors, 697 retest, confirmation, B-cell NF-kB inhibitor project, cell-based, luminescence, single concentration; AID 449746, 2010; 697 B-cell NF-kB luciferase, 16 h; inhibition, % at 4 µM; 2,000 tested, 35% active; shares compounds with 697 NFkB inh; in the data active = inhibition mostly above about 28%, no sharp cut-off; inactive = mostly below about 22%
Mdm2-MdmX conf = Mdm2-MdmX complex disruptors, retested hits, confirmation, luminescence, single concentration; shares compounds with Mdm2 MdmX PPI; Mdm2-MdmX binding, luminescent assay; inhibition, % at 8 µM; 10,000 tested, 55% active; AID 489028, 2010; in the data active = inhibition above about 40%
Full FLuc ctr = full-length luciferase signal inhibition, confirmation, counter-screen for Mdm2/MdmX interaction inhibitor project, cell-based, single concentration, SaOS-2; AID 504607, 2011; inhibition, % at 8 µM; 6,200 tested, 77% active; SaOS-2 full-length luciferase counterscreen, luminescence; shares compounds with Mdm2 MdmX PPI;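 active = mean inhibition at 8 µM reaching about 37%, which flags the compound as non-specific, limit read from the data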;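 also: p53-null SaOS-2 cells with luciferase driven by a doxycycline-inducible promoter; compound on cells about two nights before reading with doxycycline added after day one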
Numbers without * were called inactive; i = inactive; ? = inconclusive; nt = not tested or not shown; ! = repeats disagree.

SMILES | A1 inh | NTR1 agonist | 697 NFkB inh | Beta apoptosis | Mdm2 MdmX PPI | Jurkat NFkB inh | Jurkat NFkB conf | Mdm2-MdmX conf | Full FLuc ctr | others
CCn1c(SCC(=O)N/N=C/c2ccc(C)s2)nc2ccccc21 | 0.4 | -0.5 | -45.7 | 8.3 | 58.0* | 52.6* | 21.9 | 61.0* | 59.3*
O=C(Nc1nc2c(s1)CCCC2)c1ccc2ncsc2c1 | -1.9 | 0.7 | -223.6 | 13.9 | -213.2 | -182.8 | -86.2 | nt | nt
O=C(Nc1ccc(Br)cc1)c1cc(-c2ccncc2)nc2ccccc12 | 1.2 | 7.9 | -31.7 | 0.7 | 62.4* | 57.2* | 27.6 | 50.9* | 45.4*
Clc1ccc(-c2cn3c(n2)-c2ccccc2C3)cc1Cl | -1.0 | 4.2 | -245.8 | 9.2 | -243.4 | -157.7 | -112.0 | nt | nt
C[C@@H]1C=CC(=O)O[C@@H]1c1ccc(Cl)cc1 | 0.0 | 1.4 | -32.5 | -26.2 | 78.9* | 96.0* | 96.8* | 61.0* | 5.5
CCOC(=O)c1cnc(SCc2ccccc2)nc1N | -0.6 | 1.3 | -260.7 | 0.0 | -155.3 | -77.3 | nt | nt | nt | 697 NFkB conf=-156.9
COc1cc2c(c(OC)c1OC)-c1ccc(OC)c(=O)cc1C(NC(C)=O)CC2 (stereo not given) | 1.5 | 4.4 | -148.8 | nt | 59.9* | 62.7* | 59.9* | 57.5* | 118.1*
c1ccc(-c2cccc(-c3ccccn3)n2)nc1 | -0.2 | -0.9 | -5.4 | 81.5* | 65.5* | 92.0* | 82.6* | 78.7* | 18.4
O=C(Nc1nc(-c2ccccn2)cs1)c1ccc(Cl)s1 | -1.1 | 4.4 | -98.0 | 92.5* | 69.7* | 65.0* | 44.3 | 79.5* | 24.4
Cc1noc(C)c1CSc1nc2ccccc2c(=O)n1-c1ccccc1 | -0.3 | 5.5 | -5.6 | 29.1 | 66.7* | 54.4* | 45.1 | 63.1* | 67.0*
Cc1c(C(=O)N2CCOCC2)[nH]c2c1C(=O)CC(c1ccccc1Cl)C2 (stereo not given) | 0.5 | 1.3 | -56.7 | 8.6 | 72.8* | 52.1* | 47.8* | 55.8* | 59.1*
CCCC(=O)Nc1nc2ccc(NC(=O)c3ccccc3F)cc2s1 | 0.4 | -1.0 | -76.3 | 36.9 | 54.9* | 59.7* | 27.1 | 55.5* | 73.7*
COc1ccc(C(=O)CN2C(=O)c3ccccc3S2(=O)=O)cc1 | -3.7 | 1.6 | 56.4* | -0.4 | 93.6* | 73.3* | 58.1* | 95.4* | 25.5 | 697 NFkB conf=59.8*
CCOc1ccccc1Nc1cc2n(c(=O)n1)CCc1cc(OC)c(OC)cc1-2 | 0.5 | 1.0 | 17.8 | 25.6 | 28.9 | 11.3 | nt | nt | nt
CC(=O)N1c2ccc(S(=O)(=O)NCCC(=O)Nc3ccc(C)c(Cl)c3)cc2CC1C (stereo not given) | 0.2 | -1.0 | 8.9 | 16.0 | 16.3 | 20.9 | nt | nt | nt
O=C(NNC(=O)C12CC3CC(CC(C3)C1)C2)c1ccccn1 | 1.1 | 2.2 | 23.3 | 91.0* | 54.1* | 72.1* | 23.4 | 54.5* | 50.8*
Cc1ccc2ncccc2c1 | -0.2 | 0.0 | -5.4 | -2.5 | 1.9 | 6.5 | nt | nt | nt
CC(C)(C)c1ccc(C(=O)O/N=C(\N)c2ccccn2)cc1 | 1.1 | 2.7 | -62.9 | -3.8 | 98.2* | 59.5* | 86.4* | 97.3* | 28.0
COc1ccccc1C(=O)Nc1nc(-c2ccc(S(=O)(=O)N3CCOCC3)cc2)cs1 | -0.8 | 25.2 | 40.7* | 85.1* | 77.5* | 75.9* | 61.1* | 83.0* | 29.5 | 697 NFkB conf=30.1*
O=C(N/N=C/c1ccc([N+](=O)[O-])o1)c1cc(-c2ccc(-c3ccccc3)cc2)nc2ccccc12 | -0.4 | 2.8 | i | 24.2 | 63.8* | -177.5 | -84.6 | 57.2* | 83.7* | 697 NFkB conf=i
Oc1cccc2ccc(/C=C/c3ccccc3Br)nc12 | -8.0 | 20.8 | -97.8 | 38.8 | -12.5 | -83.7 | nt | nt | nt
Cc1ccc(NC(=O)c2nc[nH]c2C(=O)NCCCCCNC(=O)OC(C)(C)C)cc1 | -1.6 | 10.2 | 2.0 | 12.0 | 30.7 | 12.5 | nt | nt | nt
C/C(=N\NC(=O)c1ccc(Cl)c(Cl)c1)c1ccccn1 | -1.9 | 7.9 | -74.1 | 93.1* | 83.5* | 98.2* | 53.4* | 81.5* | 25.9
CCOc1ccc2c(c1)C(C)=CC(C)(C)N2S(=O)(=O)c1ccc(NC(C)=O)cc1 | 2.4 | 5.3 | -155.6 | 45.3 | 62.2* | 55.7* | 58.2* | 58.0* | 112.7*
C[C@H]1CN([C@@H](C)CO)C(=O)Cc2cc(NC(=O)CCC(F)(F)F)ccc2O[C@H]1CN(C)S(C)(=O)=O | 0.6 | -1.8 | 19.5 | 0.7 | 0.9 | -129.0 | nt | nt | nt
SMILES | A1 inh | NTR1 agonist | 697 NFkB inh | Beta apoptosis | Mdm2 MdmX PPI | Jurkat NFkB inh | Jurkat NFkB conf | Mdm2-MdmX conf | Full FLuc ctr | others
O=C(c1ccccc1)N1CCN(CC(O)COc2cccc3ccccc23)CC1 (stereo not given) | 0.0 | -0.2 | -5.5 | -2.3 | -3.2 | 10.5 | nt | nt | nt
Cc1ccc2nc(-c3ccc4c(c3)OCCO4)cn2c1 | -8.4 | -1.1 | -21.5 | 31.4 | 94.4* | 82.6* | 51.0* | 97.5* | 55.3*
CC(=O)Nc1sc2c(c1-c1nc3ccccc3s1)CCN(C(C)C)C2 | ? | 11.2 | -34.2 | 100.2* | 100.4* | 83.7* | -29.6 | 69.2* | 60.2*
c1ccc2c(c1)CCN(c1nc3cc4c(cc3s1)OCO4)C2 | -6.8 | 2.7 | -304.5 | 17.1 | -234.7 | -190.3 | -132.4 | nt | nt | 697 NFkB conf=-262.6
CCCn1c(=O)c(C(=O)NCc2cccnc2)c(O)c2ccccc21 | 0.4 | 0.9 | -18.5 | -0.7 | 10.9 | 8.6 | nt | nt | nt
O=C1C=CC(O)(c2cc(=O)c3c(O)cc(O)cc3o2)C=C1 | 0.6 | 2.3 | i | 110.7* | 99.3* | 88.9* | 70.8* | 65.8* | 48.2* | 697 NFkB conf=i

Screening results from PubChem.
